# Screen size: about 290,000 compounds; about 11,000 (3.8%) were called active. This is one part of a sample in which actives are shown more often than they occur. Unmarked numbers belong to inactive results.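 Rule for the calls: active = mean replicate inhibition above about 79%, with every replicate also reaching it (limit read from the data); inconclusive = only one of the two criteria met; inactive = mean below limit and not every replicate reaching it.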
# Target: FAD-linked sulfhydryl oxidase ALR (Homo sapiens) (UniProt P55789)
# Sequence (P55789 whole entry, looked up): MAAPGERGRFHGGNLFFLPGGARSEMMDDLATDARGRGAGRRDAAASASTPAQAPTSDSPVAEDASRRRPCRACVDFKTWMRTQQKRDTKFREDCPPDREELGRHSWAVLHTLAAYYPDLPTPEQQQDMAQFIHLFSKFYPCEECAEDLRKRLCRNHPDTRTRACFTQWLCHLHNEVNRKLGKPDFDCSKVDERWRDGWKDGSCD
# Assay: inhibitors of human ALR sulfhydryl oxidase, primary screen, biochemical, H2O2 detection, HRP-luminol luminescence, single point (AID 485317)
# Details: purified ALR, DTT oxidation, hits give high values, concentration not given here
row,Structure (SMILES),inhibition
1,CC1(C)O[C@@H]2[C@H](O1)[C@@H](CO)O[C@H]2n1c(N2CCCCC2)nc2c(N)ncnc21,1.47%
2,COCCNC(=S)N/N=C/c1c(C)[nH]c2ccccc12,98% (active)
3,CCOc1ccc(S(=O)(=O)Nc2ccc(OC)nc2)cc1,-0.795%
4,O=C(CSc1nc2[nH]c(=O)[nH]c(=O)c2s1)Nc1cccc(F)c1,98.7% (active)
5,CCOC(=O)CSc1ccccn1,-2.85%
6,Cc1ccc2c(CSc3nncs3)cc(=O)oc2c1,-0.57%
7,O=C(COC(=O)c1cc(S(=O)(=O)N2CCOCC2)ccc1F)NC1CC1,-8.45%
8,N#Cc1c(-c2cccs2)nc(SCC(=O)c2ccc(Br)cc2)[nH]c1=O,98.5% (active)
9,COC(=O)c1ccccc1NC(=S)NC(=O)c1ccccc1F,97.1% (active)
10,COc1ccc(/C=C(\C#N)C(=O)OCC(=O)N(C)C2CCS(=O)(=O)C2)cc1 (centres undefined),5.52%
11,Cn1c(=O)n(Cc2ccco2)c(=N)c2c3c(sc21)CCCC3,3.35%
12,Cc1cccc(N2C(=O)SC(SC(=Nc3ccccc3)Nc3ccccc3)C2=O)c1 (centres undefined),0.802%
13,O=C(Cn1nc(Cc2cccnc2)c2ccccc2c1=O)NCC1CCCO1 (centres undefined),98% (active)
14,CCOC(=O)c1c(-c2ccc(-c3ccccc3)cc2)csc1NC(=O)CCC(=O)O,60.9%
15,CC(C)NC(=O)c1ccc(Cl)cc1Cl,-6.81%
16,Cc1cccc(NC(=O)c2ccc(S(=O)(=O)N(C)c3ccccc3)cc2)n1,-13.4%
17,COc1ccc(OC)c(Nc2nc(-c3ccc(O)c(O)c3)cs2)c1,94.7% (active)
18,COc1ccc(/C=N/NC(=O)c2ccncc2)cc1CN1CCCc2ccccc21,93.5% (active)
19,CCC(=O)NC(=S)Nc1ccc(NC(=O)c2ccco2)c(Cl)c1,-18.1%
20,COc1ccc(S(=O)(=O)NCc2cccnc2)cc1NC(=O)c1ccc(C)cc1,-2.4%
21,Cc1cc(C(=O)CC#N)c(C)n1CC(F)(F)F,94.8% (active)
22,N#Cc1cc([N+](=O)[O-])ccc1NC(=O)COC(=O)c1cnccn1,-7.67%
23,COc1cc(N=Cc2c(O)[nH]c3ccccc23)cc(OC)c1OC,96.6% (active)

row,Structure (SMILES),inhibition
1,CCOC(=O)c1c(C)oc2cc(Sc3ccccc3)c(O)c(O)c12,-12.1%
2,O=C(c1ccc(Cl)s1)N(Cc1nnc(-c2ccccc2Cl)o1)C1CC1,-3.36%
3,CC(=O)N1CCOc2ccc(S(=O)(=O)N3CCN(c4cccc(C(F)(F)F)c4)CC3)cc21,-1.95%
4,CCOc1ccc(C(C)=O)cc1COC(=O)CNC(=O)c1cccs1,-1.95%
5,CCCc1cc(=O)[nH]c(SCC(=O)Nc2ccc(C(=O)Nc3ccccc3OC)cc2)n1,-0.142%
6,O=C1COc2ccc(C(=O)CSc3ccc(Br)cc3)cc2N1,-4.57%
7,O=C(O)c1cccc(NC(=S)N/N=C/c2c[nH]c3ccccc23)c1,98.2% (active)
8,CS(=O)(=O)c1ccc(Cl)c(NC(=O)COC(=O)c2ncc(Cl)c(Cl)c2Cl)c1,0.688%
9,CC(C)CN(C(=O)COC(=O)c1ccc(Cl)c(N)c1)c1c(N)n(Cc2ccccc2)c(=O)[nH]c1=O,-4.01%
10,O=C(Nc1ccccc1N1CCCC1)c1ccc2ccccc2c1,77% (active)
11,COc1ccccc1CSc1ncc(-c2ccc([N+](=O)[O-])cc2)[nH]1,-12.3%
12,COc1ccc(S(=O)(=O)N2CCN(c3cnccn3)CC2)cc1,-0.305%
13,CC(NS(=O)(=O)c1ccccc1)c1n[nH]c(=S)n1-c1ccccc1 (centres undefined),86.4% (active)
14,COc1ccc(C)cc1NC(=O)Nc1ccccc1SC,-2.74%
15,Cc1ccc(S(=O)(=O)N(C)c2ccc(OCC(=O)OCC(=O)N(CC#N)c3ccccc3)cc2)cc1,-18.6%
16,COc1ccc(S(=O)(=O)Nc2ccc3cn[nH]c3c2)cc1[N+](=O)[O-],-7.76%
17,CCOc1ccc(NC(=O)CSc2nc3ccccc3c(=O)n2Cc2cccs2)cc1,-4.39%
18,COc1ccc(CNC(=O)COC(=O)c2ccc(C)c(S(=O)(=O)N3CCOCC3)c2)cc1OC,-7.49%
19,CCOC(=O)c1cnc2nc(SCc3ccccc3Cl)[nH]n2c1=O,32.6%
20,S=c1[nH]nc(NCCc2ccccc2)s1,95.1% (active)
21,CC1C(=O)N2CCCc3cc(S(=O)(=O)NCc4ccc(F)cc4)cc1c32 (centres undefined),2.55%
22,COc1ccccc1-c1c(C#N)c(N)nc2c1CCC2,0.706%
23,Oc1ccc(/C=N/N(Cc2ccccc2)c2ccccc2)cc1,99.2% (active)

row,Structure (SMILES),inhibition
1,NC(=O)c1ccsc1NC(=O)COC(=O)Cc1n[nH]c(=O)c2ccccc12,-7.95%
2,COCC(=O)Nc1ccc(Br)cc1,-12.4%
3,CCc1ccc(S(=O)(=O)NCC(O)COc2ccc(OC)cc2)cc1 (centres undefined),-11.7%
4,Cc1ccc(CNS(=O)(=O)CCNC(=O)c2ccccc2)cc1,0.449%
5,O=C(CSc1ncnc2sccc12)N1CCN(C(=O)c2cccs2)CC1,3.8%
6,CC(NC(=O)COC(=O)c1ccc2ccccc2n1)c1ccccc1 (centres undefined),-0.035%
7,Cc1ccc(CNC(=O)COC(=O)C2CCC2)cc1,2.97%
8,O=C(COC(=O)C1(c2ccc(F)cc2)CCCC1)N1CCNC1=O,1.5%
9,Cc1ccc(NC(=O)c2ccc(Cl)nc2)cc1S(=O)(=O)N1CCOCC1,-4.04%
10,Cc1ccc(Oc2ccc(N)cc2)cc1,98.9% (active)
11,CCn1c(-c2ccoc2C)n[nH]c1=S,6.36%
12,CCC(C)c1ccc(NC(=O)COC(=O)C2CCCC2)cc1 (centres undefined),0.804%
13,O=C(Nc1ccccc1)Nc1ccccc1C(=O)NCc1ccco1,-2.76%
14,Cc1ccc(Cn2c(SCC(=O)N/N=C/c3ccccc3OCC(=O)O)nc3ccccc32)cc1,-5.09%
15,Cc1ccc(CNC(=O)c2ccc3c(c2)S(=O)(=O)c2ccccc2C3=O)cc1,-10.2%
16,COc1ccccc1NC(=O)COC(=O)CNC(=O)C1CCCCC1,-0.565%
17,COc1c(O)cc2oc(-c3ccc(O)c(O)c3)cc(=O)c2c1O,99% (active)
18,O=C(NCCCN1CCCC1=O)c1cccc(S(=O)(=O)NCc2ccccc2)c1,0.0635%
19,CC(C)C[C@H](NC(=O)N1CCn2c1nc1ccccc12)C(=O)NC1CC1,-10.7%
20,COc1ccc(-c2nc(SCC(=O)N3CCCC3)n[nH]2)cc1,-0.237%
21,COC(=O)CSc1nc(C)c2ccc(OC)cc2n1,-12.7%
22,COc1ccc(S(=O)(=O)N(C)C[C@@H]2Oc3ccc(NC(=O)Nc4c(C)noc4C)cc3C(=O)N([C@H](C)CO)C[C@@H]2C)cc1,-1.21%
23,O=C(NCC(c1cccs1)N1CCOCC1)c1cc(Cl)ccc1[N+](=O)[O-] (centres undefined),-35.8%

row,Structure (SMILES),inhibition
1,c1ccc2c(CSCc3nc4ccccc4[nH]3)cccc2c1,98.7% (active)
2,COc1ccc(NC(=O)C(=O)NCC(c2ccco2)N2CCc3ccccc3C2)cc1 (centres undefined),-1.35%
3,O=C(/C=C\c1cn(-c2ccccc2)nc1-c1cccs1)N1CCOCC1,-5.03%
4,COc1ccc(C2=NN(c3ccccc3)C(c3cccs3)C2)cc1 (centres undefined),-4.89%
5,Brc1ccc(CN2CC[C@H]3C=CCc4cccc(c43)C2)cc1,-17.1%
6,CCOc1ccc(Br)cc1CSC(=N)N,98.3% (active)
7,COC(=O)c1ccc(COc2ccc(/C=N/NC(=O)C(=O)Nc3ccc(OC)cc3)cc2OC)o1,-5.05%
8,Cc1cc(C)cc(OCc2nnc(SCC(=O)Nc3ccccc3)o2)c1,5.24%
9,CC1(C)CC[C@]2(C(=O)O)CC[C@]3(C)C(=CCC4[C@@]5(C)CC[C@H](O)C(C)(C)C5[C@H](O)C[C@]43C)[C@@H]2C1 (some centres undefined),-9.76%
10,O=C(COc1ccccc1F)Nc1nc(-c2ccccn2)cs1,-5.87%
11,CCN1C(=O)[C@@H]2[C@@H](c3ccc(-c4cccc(Cl)c4)cc3)N3CCC[C@@]3(C(=O)OC)[C@@H]2C1=O,-0.179%
12,COc1cc(/C=C/C(=O)OCC(=O)Nc2cccc(Oc3ccccc3)c2)ccc1O,-5.43%
13,CCOc1ccc(Br)cc1S(=O)(=O)N1CCC(C(=O)O)CC1,-9.17%
14,Cc1ccc(S(=O)(=O)N2CCN(C(=O)c3cccs3)CC2)cc1,-6.58%
15,O=C(Nc1ccccc1N1CCCC1)c1ccc(F)c(S(=O)(=O)N2CCOCC2)c1,43.8%
16,COc1ccc(NC(=O)CSc2nnc(-c3cccs3)n2Cc2ccco2)cc1OC,-13.2%
17,CC(C)(C)C(=O)c1cnc(Nc2ccccc2)s1,19.3%
18,O=C(COC(=O)CN1C(=O)C2CCCCC2C1=O)Nc1ccc(F)c(F)c1F (centres undefined),-5.29%
19,CC(=O)Nc1ccc(NC(=O)CCN2C(=O)C3CC=CCC3C2=O)cc1 (centres undefined),-1.74%
20,O=C(COC(=O)CSc1ccccc1)Nc1ccc(F)cc1F,0.233%

# — PubChem BioAssay AID485317 (Broad Institute, 2010)
